The record followed here is PubChem BioAssay (EPA / NIEHS).

Read-out in experiment [1]: Forkhead box O1 (FOXO1), FOXO1 (gene 2308)
Description: LTEA_HepaRG_FOXO1: Life Technologies and Expression Analysis (LTEA) Assay for Forkhead box O1 (FOXO1) using HepaRG (AID 2283456). Conditions: mRNA level, 48 h; actives raise or lower the signal. Summed up: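 Differentiated human HepaRG cells in serum-free induction medium were exposed in duplicate for 48 h to eight half-log concentrations (top 100 uM, 0.5% DMSO). FOXO1 mRNA was measured by TaqMan qRT-PCR, normalised to ACTB, GAPDH and POLR2A, and fitted bidirectionally against DMSO.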

Read-out in experiment [2]: growth arrest and DNA damage 45 (GADD45A), GADD45A (gene 1647)
Description: LTEA_HepaRG_GADD45A: Life Technologies and Expression Analysis (LTEA) Assay for growth arrest and DNA damage 45 (GADD45A) using HepaRG (AID 2283458). Conditions: mRNA level, 48 h; actives raise or lower the signal. The essentials: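 Human HepaRG liver cells are treated in duplicate for 48 h with chemicals in 0.5% DMSO, highest concentration 100 uM. Expression is read by qRT-PCR and analyzed in both directions against vehicle.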

Read-out in experiment [3]: Forkhead box O3 (FOXO3), FOXO3 (gene 2309)
Description: LTEA_HepaRG_FOXO3: Life Technologies and Expression Analysis (LTEA) Assay for Forkhead box O3 (FOXO3) using HepaRG (AID 2283459). The following applies: mRNA level, 48 h; actives raise or lower the signal. Summed up:
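Differentiated human HepaRG cells in serum-free induction medium were exposed in duplicate for 48 h to eight half-log concentrations up to 100 uM in 0.5% DMSO. FOXO3 mRNA was quantified by qRT-PCR, normalized to ACTB, GAPDH and POLR2A, with bidirectional fitting versus DMSO.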

Read-out in experiment [4]: growth arrest and DNA damage 45 (GADD45B), GADD45B (gene 4616)
The experiment in a line: LTEA_HepaRG_GADD45B: Life Technologies and Expression Analysis (LTEA) Assay for growth arrest and DNA damage 45 (GADD45B) using HepaRG (AID 2283461). The following applies: mRNA level, 48 h; actives raise or lower the signal. Summed up: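 Human HepaRG monolayers receive chemicals for 48 h at eight half-log concentrations, highest 100 uM, in 0.5% DMSO. Expression is measured by TaqMan qRT-PCR and normalized to ACTB, GAPDH and POLR2A.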

Read-out in experiment [5]: ABC Transporter (ABCC3), ABCC3 (gene 8714)
The experiment in a line: LTEA_HepaRG_ABCC3: Life Technologies and Expression Analysis (LTEA) Assay for ABC Transporter (ABCC3) using HepaRG (AID 2283462). Conditions: mRNA level, 48 h; actives raise or lower the signal. Summed up:
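Transcriptional change of ABCC3 in HepaRG after 48 h treatment, determined by qRT-PCR normalized to endogenous controls. Concentrations spanned eight half-log steps to 100 uM in 0.5% DMSO.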

Read-out in experiment [6]: ABC Transporter (ABCC2), ABCC2 (gene 1244)
Description: LTEA_HepaRG_ABCC2: Life Technologies and Expression Analysis (LTEA) Assay for ABC Transporter (ABCC2) using HepaRG (AID 2283464). The following applies: mRNA level, 48 h; actives raise or lower the signal. Summed up: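 After plating and 48 h culture, HepaRG medium is replaced with serum-free induction medium and chemicals are added (8 concentrations, max 100 uM, 0.5% DMSO) for 48 h. Total RNA then undergoes qRT-PCR for ABCC2 with housekeeping normalization.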

Read-out in experiment [7]: ABC Transporter (ABCB1), ABCB1 (gene 5243)
Description: LTEA_HepaRG_ABCB1: Life Technologies and Expression Analysis (LTEA) Assay for ABC Transporter (ABCB1) using HepaRG (AID 2283460). The following applies: mRNA level, 48 h; actives raise or lower the signal. Summed up: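 Differentiated human HepaRG cells, plated 48 h then switched to serum-free induction medium, were exposed in duplicate to eight half-log concentrations up to 100 uM in 0.5% DMSO for 48 h. ABCB1 mRNA was measured by TaqMan qRT-PCR, normalized to ACTB/GAPDH/POLR2A.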

Read-out in experiment [8]: ABC Transporter (ABCB11), ABCB11 (gene 8647)
The experiment in a line: LTEA_HepaRG_ABCB11: Life Technologies and Expression Analysis (LTEA) Assay for ABC Transporter (ABCB11) using HepaRG (AID 2283463). The following applies: mRNA level, 48 h; actives raise or lower the signal. The essentials:
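Differentiated human HepaRG cells were exposed for 48 h in serum-free induction medium to eight half-log concentrations up to 100 uM in 0.5% DMSO. ABCB11 mRNA was quantified by qRT-PCR, normalized to ACTB, GAPDH and POLR2A, and fitted bidirectionally versus DMSO.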

Read-out in experiment [9]: Broad substrate specificity ATP-binding cassette transporter ABCG2 (Homo sapiens) (UniProt Q9UNQ0)
Description: LTEA_HepaRG_ABCG2: Life Technologies and Expression Analysis (LTEA) Assay for ABC Transporter (ABCG2) using HepaRG (AID 2283465). The following applies: mRNA level, 48 h; actives raise or lower the signal. Summed up: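 Differentiated HepaRG cells in serum-free induction medium were exposed for 48 h, in duplicate, to eight half-log concentrations up to 100 uM in 0.5% DMSO. ABCG2 mRNA was measured by TaqMan qRT-PCR, normalized to ACTB, GAPDH and POLR2A, and fitted bidirectionally versus DMSO.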

Experiment [10] is described as follows: CEETOX_H295R_TESTO: CeeTox H295R High-throughput Steroidogenesis Assay for Testosterone (TESTO) (AID 2283457). The following applies: actives raise or lower the signal. As to the method:
CEETOX_H295R is a cell-based, multiplexed-readout assay that uses H295R, a human adrenal gland cell line, with measurements taken at 48 hours after chemical dosing in a 96-well plate.CEETOX_H295R_TESTO is one of 23 assay component(s) measured or calculated from the CEETOX_H295R assay. It is designed to make measurements of hormone induction, a form of inducible reporter, as detected with […] by HPLC-MS-MS technology.Data from the assay component CEETOX_H295R_TESTO was analyzed into 1 assay endpoint. This assay endpoint, CEETOX_H295R_TESTO, was analyzed with bidirectional fitting relative to DMSO as the negative control and baseline of activity. Using a type of inducible reporter, gain or loss-of-signal activity using HPLC-MS-MS was used to understand synthesis of Testosterone in H295R cell line at 48hr of chemical exposure. To generalize the intended target to other relatable targets, this assay endpoint is annotated to the steroid hormone intended target family, where the subfamily is androgens.
Cell culture and media preparation procedures were conducted in accordance with OECD Test No. 456 guidelines, with minor modifications. H295R cells (ATCC CRL-2128) were expanded for 5 passages and frozen in batches in liquid nitrogen. Prior to the steroidogenesis assay, H295R cells were thawed and passed at least 4 times. The maximum passage was 10. Cells were maintained in a 1:1 mixture of DMEM/F12 supplemented with 5ml/L ITS+ Premix (BD Bioscience) and 12.5 ml/L Nu-Serum (BD Bioscience). After seeding cells into 96-well plates at 50-60% confluency, cells were allowed to adhere overnight. […] Test chemicals were incubated for 48 hours, then the medium was removed and split into 2 vials containing approximately 75uL each, and stored at -80 C prior to hormone analysis. For steroid quantification, media samples were shipped to OpAns, LLC (Durham, NC) on dry ice, and samples were thawed to room temperature prior to liquid-liquid extraction. Steroid hormones were extracted from media samples using methyl tertbutyl ether (MTBE). An extra derivatization with dansyl chloride was included for estrogen (estrone and estradiol) detection only. Steroid hormones were separated by HPLC, eluted using a reverse phase C18 gradient with electrospray positive ionization, followed by quantification by tandem mass spectrometry (MS/MS). Data were acquired on a MassHunter Workstation Acquisition version B03.01 (Agilent Technologies, Inc.) and processed using MassHunter Quantitative Analysis for QQQ. Accuracy was determined for each hormone analyte from 3 standards to determine upper and lower limits of quantification (ULOQ and LLOQ, respectively) using a 7-point standard curve. Precision and accuracy of the extraction and quantification methods were calculated as the percent relative standard deviation (%RSD) of the spiked standards and percent spiked standard recovered, respectively. […] Test medium was removed following chemical exposure, and cell viability was evaluated in the same wells by MTT. […] Absorbance was read at 570 and 650nm using a Packard Fusion microplate reader. Background correction of absorbance units was used to determine percent change relative to controls. […] When a test chemical reduced cell viability to 20% - 70%, the test chemical was diluted 10-fold and re-evaluated, but if cell viability was <20%, then the test chemical was diluted 100-fold and re-evaluated. […]

Activity calls are given as the source filed them. How the source made its calls: active means hit-call score of the fitted dose curve at least 0.9, where 1 is the maximum; inactive means score below 0.9.

Sequence of Broad substrate specificity ATP-binding cassette transporter ABCG2 (Homo sapiens) (Q9UNQ0 whole entry, looked up): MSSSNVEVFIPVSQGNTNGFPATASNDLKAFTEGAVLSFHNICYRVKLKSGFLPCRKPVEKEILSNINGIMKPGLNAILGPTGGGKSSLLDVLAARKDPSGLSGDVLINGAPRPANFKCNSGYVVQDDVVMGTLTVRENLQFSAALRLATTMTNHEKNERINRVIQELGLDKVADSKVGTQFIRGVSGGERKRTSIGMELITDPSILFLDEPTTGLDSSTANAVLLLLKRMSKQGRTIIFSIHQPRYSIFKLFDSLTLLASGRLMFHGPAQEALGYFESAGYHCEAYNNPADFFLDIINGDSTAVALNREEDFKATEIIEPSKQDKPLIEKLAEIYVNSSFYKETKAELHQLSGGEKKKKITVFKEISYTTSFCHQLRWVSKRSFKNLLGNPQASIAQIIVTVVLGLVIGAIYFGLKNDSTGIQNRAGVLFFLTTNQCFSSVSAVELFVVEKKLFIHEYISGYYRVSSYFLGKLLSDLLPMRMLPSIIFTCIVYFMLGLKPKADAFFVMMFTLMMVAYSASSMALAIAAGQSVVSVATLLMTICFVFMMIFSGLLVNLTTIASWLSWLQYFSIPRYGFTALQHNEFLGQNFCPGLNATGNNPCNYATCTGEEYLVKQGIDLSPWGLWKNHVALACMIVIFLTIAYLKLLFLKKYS

With `CCCCCCCC1CCC(=O)O1` (stereo not given), the compound was called inactive in experiment [1], in experiment [2], in experiment [3], in experiment [4], in experiment [5] and in experiment [6].
`CC(C)CC(C)O` (stereo not given): the call in experiment [1], in experiment [2], in experiment [3], in experiment [7], in experiment [4] and in [5] was inactive. Besides, the result in experiment [8] and in experiment [6] was inactive.
Regarding `OCCOCCOCCO`, the outcome in experiment [1], in experiment [2], in experiment [3], in [4], in experiment [5] and in experiment [8] was inactive. The result in [6] and in experiment [9] was inactive. In experiment [7], the AC50 was 0.115 µM (active).
Consider `OC(CCl)CCl`, for which the compound was classed as inactive in experiment [1], in experiment [2], in experiment [3], in [7], in experiment [4] and in experiment [5]. For the same compound, the compound was called inactive in experiment [8], in experiment [6] and in [9].
Take `O=C(O)c1cccc(C[C@@H]2COc3ccc(OCc4nc5cc(F)ccc5s4)cc3[C@@H]2O)c1`: the outcome in experiment [1], in experiment [2], in [3], in experiment [7], in [4] and in experiment [6] was inactive. In addition, the compound was called inactive in experiment [9]. The concentration at half-maximal activity (AC50) in experiment [5] and in experiment [8] was 79.3 µM (active) each time.
Consider `O=S(=O)(O)c1ccc(N=Nc2c(O)ccc3cc(S(=O)(=O)O)ccc23)cc1`, for which the outcome in experiment [1], in [2], in [3], in experiment [7], in experiment [4] and in experiment [5] was inactive. For the same compound, the result in experiment [8], in experiment [6] and in experiment [9] was inactive.
Turning to `CCCOc1ccc(S(=O)(=O)N2CCN(CC)CC2)cc1-c1nc2c(CC)n(Cc3ccccn3)nc2c(=O)[nH]1`, the compound was classed as inactive in [1], in experiment [2], in experiment [3], in [4], in [5] and in experiment [9]. Besides, the AC50 in experiment [7] was 2.87 µM (active); in experiment [8] it was 27.7 µM (active); in experiment [6], 5.49 µM (active).
With `OCc1c[nH]c2ccccc12`, the result in experiment [10] was inactive.
As for `c1ccc(C(O[C@@H]2CCCN(CCc3ccc4c(c3)OCO4)C2)c2ccccc2)cc1`, the result in experiment [1] and in [9] was inactive. Also, the half-maximal activity concentration (AC50) in experiment [2] is 89.2 µM (active); in experiment [3] it was 10.2 µM (active); in experiment [7], 83.9 µM (active); in [4] it was 81.1 µM (active); in [5] it was 30.1 µM (active); in experiment [8] it was 76.8 µM (active). For the same compound, the AC50 in experiment [6] is 79.7 µM (active).
`COc1cc(C(C)C)c2c(c1)S(=O)(=O)N(COc1cc(=O)n3cccc(OCCN4CCCCC4)c3n1)C2=O`: the compound was classed as inactive in experiment [1], in [2] and in experiment [4]. Moreover, the AC50 is 19.4 µM (active) in [3]; 21.3 µM (active) in experiment [7]; 22.1 µM (active) in [5]; 17.5 µM (active) in [8]; 22.3 µM (active) in experiment [6]; 20.9 µM (active) in experiment [9].
With `CCCCCCCCCCCCCCCCOS(=O)(=O)O`, the compound was classed as inactive in experiment [1], in experiment [2], in experiment [3], in [7], in experiment [4] and in experiment [5]. Further, the result in experiment [6] and in [9] was inactive. The concentration at half-maximal activity (AC50) in experiment [8] was 41.1 µM (active).
For the compound `CCOc1ccc2[nH]cc(C(=O)NCc3ccccc3)c(=O)c2n1`, the outcome in experiment [1], in experiment [2], in [3], in experiment [7], in experiment [4] and in experiment [5] was inactive. For the same compound, the compound was classed as inactive in experiment [8], in experiment [6] and in [9].
Take `O=S1(=O)CCCO1`: the outcome in experiment [1], in [2], in experiment [3], in experiment [7], in experiment [4] and in experiment [5] was inactive. Besides, the result in experiment [8], in [6] and in experiment [9] was inactive.
Consider `NNC(=O)c1ccncc1`, for which the compound was called inactive in [1], in experiment [2], in experiment [3], in experiment [7], in experiment [4] and in experiment [5]. The call in [8] and in [6] was inactive.
As for `Cc1ccc(S(=O)(=O)NC(=O)NN2CCCCCC2)cc1`, the compound was classed as inactive in [1], in [2], in experiment [3], in [4], in experiment [5] and in experiment [8]. In addition, the compound was classed as inactive in [6] and in experiment [9]. Also, in experiment [7], the half-maximal activity concentration (AC50) is 20.1 µM (active).
With `CC1(C)C(=O)N(Cl)C(=O)N1Cl`, the outcome in [1], in [2], in [3], in experiment [7], in [4] and in experiment [5] was inactive. Moreover, the outcome in [8], in [6] and in [9] was inactive.
As to `O=C(NO)C1(NS(=O)(=O)c2ccc(Oc3ccc(F)cc3)cc2)CCOCC1`, the compound was called inactive in [1], in [2], in [3], in [7], in experiment [4] and in [6]. Besides, in [9], the compound was classed as inactive. In addition, the half-maximal activity concentration (AC50) in [5] was 80.1 µM (active); in [8] it was 82.8 µM (active).
